In PubChem BioAssay (NCI):
This is part of a sample that, as a whole, favours compounds with a hit. Of some 83,000 tested, about 20% had one in any assay.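 A percent growth of 40 corresponds to 60% growth inhibition; 0 means no net growth; -100 means all cells died. Active threshold: below 10.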 The source made the active and inactive calls.

Key:
Test in all cases: NCI-60 one-dose screen, 48 h (100 = growth as untreated, 0 = no growth, -100 = all killed)
Conditions in all cases: 10 µM unless noted
HCT-15 colon = system: HCT-15 colon
HT29 colon = system: HT29 colon
SNB-75 CNS = system: SNB-75 CNS
SNB-19 CNS = system: SNB-19 CNS
U251 CNS = system: U251 CNS
PC-3 prostate = system: PC-3 prostate
SK-MEL-5 melanoma = system: SK-MEL-5 melanoma
UACC-62 melanoma = system: UACC-62 melanoma
LOX IMVI melanoma = system: LOX IMVI melanoma
SK-MEL-28 melanoma = system: SK-MEL-28 melanoma

Measured: growth

COc1ccc(Cn2cc3c(c2-c2ccccc2)CCc2cnoc2-3)cc1OC
inactive: HCT-15 colon 32% | HT29 colon 16.5% | SNB-19 CNS 50.3% | U251 CNS 36.8% | PC-3 prostate 26.5% | SK-MEL-5 melanoma 10.5% | UACC-62 melanoma 48.7% | LOX IMVI melanoma 43.3% | SK-MEL-28 melanoma 58.6%
active: SNB-75 CNS -11.1%

COC1(OC)N=C(N)C2(C#N)C3(C(=O)Nc4ccccc43)C12C#N (stereo not given)
inactive: HCT-15 colon 83.8% | HT29 colon 98.9% | SNB-75 CNS 66.5% | SNB-19 CNS 108% | U251 CNS 67.9% | PC-3 prostate 87% | SK-MEL-5 melanoma 81.8% | UACC-62 melanoma 47% | LOX IMVI melanoma 50.3% | SK-MEL-28 melanoma 103%

CCCCCCCCCC[N+](C)(C)C
inactive: HCT-15 colon 39.3% | SNB-19 CNS 13.4% | UACC-62 melanoma 28.5% | SK-MEL-28 melanoma 51.8%
active: HT29 colon 8.24% | SNB-75 CNS -22.8% | U251 CNS -75.4% | PC-3 prostate -49% | SK-MEL-5 melanoma -13.6% | LOX IMVI melanoma -78.4%

CC([C@H]1CC=C2C3CCC4=C[C@@H](N(C)C)CC[C@]4(C)C3CC[C@@]21C)N(C)C (stereo not given in full)
active: HCT-15 colon -20.7% | HT29 colon -18.3% | UACC-62 melanoma -58.3% | LOX IMVI melanoma -46.5% | SK-MEL-28 melanoma -33.6%
inactive: SNB-75 CNS 32.4% | SNB-19 CNS 79.7% | U251 CNS 31.5% | PC-3 prostate 42.3% | SK-MEL-5 melanoma 23.6%

CC(C)OCC1CO1 (stereo not given)
inactive: HCT-15 colon 100% | HT29 colon 103% | SNB-75 CNS 92.7% | SNB-19 CNS 99.7% | U251 CNS 102% | PC-3 prostate 106% | SK-MEL-5 melanoma 108% | UACC-62 melanoma 98.9% | LOX IMVI melanoma 113% | SK-MEL-28 melanoma 110%

COc1ccc(C2C3(C#N)C(N)=NC(=C(C#N)C#N)C23C#N)cc1OC (stereo not given)
inactive: HCT-15 colon 114% | HT29 colon 116% | SNB-75 CNS 107% | SNB-19 CNS 106% | U251 CNS 103% | PC-3 prostate 111% | SK-MEL-5 melanoma 105% | UACC-62 melanoma 99.8% | LOX IMVI melanoma 98.7% | SK-MEL-28 melanoma 115%

COc1ccc2c(c1)/C(=C1/S/C(=N/c3nnc(C)s3)NC1=O)C(=O)N2Cc1ccc(Br)cc1
inactive: HCT-15 colon 27.5% | HT29 colon 35.4% | SNB-75 CNS 45.7% | SNB-19 CNS 24.7% | U251 CNS 14.3% | PC-3 prostate 21.9% | SK-MEL-5 melanoma 36.3% | UACC-62 melanoma 32.9% | LOX IMVI melanoma 32.1% | SK-MEL-28 melanoma 32.6%

Oc1ccc(N=Nc2ccc(N=Nc3ccccc3)cc2)cc1
active: UACC-62 melanoma 1.15% | LOX IMVI melanoma 6.08%
inactive: HCT-15 colon 40.7% | HT29 colon 53.4% | SNB-75 CNS 87.1% | SNB-19 CNS 58.4% | U251 CNS 51.6% | PC-3 prostate 43.1% | SK-MEL-5 melanoma 39.1% | SK-MEL-28 melanoma 54.4%

CCS(=O)(=O)N[C@@H]1O[C@H](COC(C)=O)C(OC(C)=O)[C@H](OC(C)=O)C1OC(C)=O (stereo not given in full)
inactive: HCT-15 colon 93.8% | HT29 colon 102% | SNB-75 CNS 93.9% | SNB-19 CNS 115% | U251 CNS 97.7% | PC-3 prostate 102% | SK-MEL-5 melanoma 105% | UACC-62 melanoma 110% | LOX IMVI melanoma 92.8% | SK-MEL-28 melanoma 108%

Cc1ncc(C(=O)Nc2ccc(CN3CCN(C)CC3)c(C(F)(F)F)c2)cc1C#Cc1cnc(NC2CC2)c2ncccc12
active: HCT-15 colon -91.9% | HT29 colon -80.7% | SNB-75 CNS -96.5% | SNB-19 CNS -97.2% | U251 CNS -95% | PC-3 prostate -66.9% | SK-MEL-5 melanoma -98.5% | UACC-62 melanoma -62.8% | LOX IMVI melanoma -81% | SK-MEL-28 melanoma -91.5%

CC(O)C(N)=O (stereo not given)
inactive: HCT-15 colon 97.1% | HT29 colon 111% | SNB-75 CNS 84.3% | SNB-19 CNS 106% | U251 CNS 103% | PC-3 prostate 92.6% | SK-MEL-5 melanoma 101% | UACC-62 melanoma 107% | LOX IMVI melanoma 109% | SK-MEL-28 melanoma 100%

O=C(/C=C1\C(=O)N(Cc2ccc([N+](=O)[O-])cc2)c2ccccc21)c1ccc(OCCN2CCCCC2)cc1
active: HCT-15 colon -80.6% | HT29 colon -89.3% | U251 CNS -46.5% | PC-3 prostate -52.3% | UACC-62 melanoma -74% | LOX IMVI melanoma -82.7% | SK-MEL-28 melanoma -51%
inactive: SNB-75 CNS 22.3% | SNB-19 CNS 57.9% | SK-MEL-5 melanoma 33.9%

O=C(/C=C/c1ccc(Cl)cc1)c1ccc(Cl)cc1
inactive: HCT-15 colon 94.3% | HT29 colon 70.2% | SNB-75 CNS 99% | SNB-19 CNS 102% | U251 CNS 93.8% | PC-3 prostate 96.8% | SK-MEL-5 melanoma 97.3% | UACC-62 melanoma 90.4% | LOX IMVI melanoma 66.5% | SK-MEL-28 melanoma 99.9%

N#CCCCCCCCCCCC#N
inactive: HCT-15 colon 99.4% | HT29 colon 95.7% | SNB-75 CNS 103% | SNB-19 CNS 109% | U251 CNS 105% | PC-3 prostate 95.8% | SK-MEL-5 melanoma 110% | UACC-62 melanoma 101% | LOX IMVI melanoma 99.4% | SK-MEL-28 melanoma 111%
